# Laboratory results from publication PMC7862700, “An all-to-all approach to the identification of sequence-specific readers for epigenetic DNA modifications on cytosine”.
# Tests used:
# Experiment in all cases: DAPPL (digital affinity profiling via proximity ligation, sequencing); 10 mM Tris-HCl pH 7.5, 50 mM NaCl, 1 mM DTT, 4% glycerol, room temperature, 30 min; GST-TFs on glutathione beads, 16-mer random dsDNA library, 0.1% formaldehyde crosslink after washing; high values mean tight binding
# HSF1 = HSF1 (Homo sapiens, UniProt Q00613 1-529); settings: protein: recombinant; tags: N-terminal GST; chain copies: 3; dsDNA, one strand shown
# Outline: (§1)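 Sequencing on an Illumina NextSeq500 followed washing, crosslinking with 0.1% formaldehyde, proximity ligation (BsaI/T4 ligase, 1 h, 37 °C) and PCR amplification of pools that had been incubated for 30 min at room temperature with 200 nmole of a random double-stranded 16-mer DNA library in Tris/NaCl/DTT/glycerol buffer. Each pool held DNA-barcoded human transcription factors, expressed in yeast as GST fusions and captured on glutathione beads, plus a tag-only sample. Binding signal is a hexamer's read frequency for a factor divided by its frequency in the tag-only sample.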
# ELK4 = target: T1, ELK4 (Homo sapiens, UniProt P28324-2 1-405); settings: protein: recombinant; tags: N-terminal GST; dsDNA, one strand shown
# T1 sequence: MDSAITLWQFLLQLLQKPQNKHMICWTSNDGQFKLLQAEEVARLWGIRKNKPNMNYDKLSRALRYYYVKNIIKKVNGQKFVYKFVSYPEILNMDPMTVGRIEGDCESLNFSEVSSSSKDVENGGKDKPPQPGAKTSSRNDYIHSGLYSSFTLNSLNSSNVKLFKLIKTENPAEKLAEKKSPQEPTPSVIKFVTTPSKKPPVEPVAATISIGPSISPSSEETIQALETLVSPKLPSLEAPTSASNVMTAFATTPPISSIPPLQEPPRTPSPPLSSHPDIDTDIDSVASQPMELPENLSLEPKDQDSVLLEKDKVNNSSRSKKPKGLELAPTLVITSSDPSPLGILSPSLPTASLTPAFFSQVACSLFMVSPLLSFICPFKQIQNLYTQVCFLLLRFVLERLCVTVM
# Outline: as §1
# CRX = CRX (Homo sapiens, UniProt O43186 1-299); settings: protein: recombinant; tags: N-terminal GST; dsDNA, one strand shown
# Outline: as §1
# ELK3 = target: T2, ELK3 (Homo sapiens, UniProt P41970 1-407); settings: protein: recombinant; tags: N-terminal GST; dsDNA, one strand shown
# T2 sequence: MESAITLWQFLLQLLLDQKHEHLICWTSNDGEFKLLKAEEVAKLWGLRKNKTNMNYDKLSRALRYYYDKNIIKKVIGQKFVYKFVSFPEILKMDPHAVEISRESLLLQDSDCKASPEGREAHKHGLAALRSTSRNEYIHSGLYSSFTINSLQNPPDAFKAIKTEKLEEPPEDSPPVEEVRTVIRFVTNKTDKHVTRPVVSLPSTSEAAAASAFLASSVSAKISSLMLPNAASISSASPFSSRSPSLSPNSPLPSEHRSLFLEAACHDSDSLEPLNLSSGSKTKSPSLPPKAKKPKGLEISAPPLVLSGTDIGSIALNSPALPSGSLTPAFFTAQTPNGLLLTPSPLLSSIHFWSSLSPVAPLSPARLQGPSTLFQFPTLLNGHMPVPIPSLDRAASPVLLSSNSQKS
# Outline: as §1
# ELF5 = target: T3, ELF5 (Homo sapiens, UniProt Q9UKW6-2 1-255); settings: protein: recombinant; tags: N-terminal GST; dsDNA, one strand shown
# T3 sequence: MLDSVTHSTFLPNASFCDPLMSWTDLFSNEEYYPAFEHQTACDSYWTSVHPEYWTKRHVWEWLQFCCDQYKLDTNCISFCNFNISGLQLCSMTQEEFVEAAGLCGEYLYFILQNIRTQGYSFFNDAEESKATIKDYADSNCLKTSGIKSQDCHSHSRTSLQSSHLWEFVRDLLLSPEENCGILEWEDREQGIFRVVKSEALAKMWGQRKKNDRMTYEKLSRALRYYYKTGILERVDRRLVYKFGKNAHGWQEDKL
# Outline: as §1
# ERG = target: T4, ERG (Homo sapiens, UniProt P11308 1-479); settings: protein: recombinant; tags: N-terminal GST; dsDNA, one strand shown
# T4 sequence: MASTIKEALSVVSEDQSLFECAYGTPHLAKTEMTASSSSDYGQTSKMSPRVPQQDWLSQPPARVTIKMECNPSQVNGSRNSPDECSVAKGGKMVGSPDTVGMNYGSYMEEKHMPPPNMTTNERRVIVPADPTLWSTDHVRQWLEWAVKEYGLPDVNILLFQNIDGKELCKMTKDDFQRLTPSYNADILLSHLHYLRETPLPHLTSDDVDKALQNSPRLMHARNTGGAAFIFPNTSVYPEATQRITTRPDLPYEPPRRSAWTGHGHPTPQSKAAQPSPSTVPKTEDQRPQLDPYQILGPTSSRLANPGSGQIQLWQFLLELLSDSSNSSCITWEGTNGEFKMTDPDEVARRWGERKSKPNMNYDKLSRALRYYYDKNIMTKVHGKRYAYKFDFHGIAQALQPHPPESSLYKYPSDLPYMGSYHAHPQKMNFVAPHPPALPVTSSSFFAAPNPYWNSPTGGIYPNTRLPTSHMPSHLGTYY
# Outline: as §1
# SPIC = target: T5, SPIC (Homo sapiens, UniProt Q8N5J4 1-248); settings: protein: recombinant; tags: N-terminal GST; dsDNA, one strand shown
# T5 sequence: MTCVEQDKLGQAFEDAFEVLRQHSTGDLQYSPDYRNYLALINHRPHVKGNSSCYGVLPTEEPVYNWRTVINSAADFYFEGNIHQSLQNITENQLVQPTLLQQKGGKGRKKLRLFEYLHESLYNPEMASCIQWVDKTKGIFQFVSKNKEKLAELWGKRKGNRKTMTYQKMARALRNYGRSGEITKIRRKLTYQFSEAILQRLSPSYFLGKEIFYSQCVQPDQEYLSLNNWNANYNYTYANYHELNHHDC
# Outline: as §1
# ELF3 = target: T6, ELF3 (Homo sapiens, UniProt P78545 1-371); settings: protein: recombinant; tags: N-terminal GST; dsDNA, one strand shown
# T6 sequence: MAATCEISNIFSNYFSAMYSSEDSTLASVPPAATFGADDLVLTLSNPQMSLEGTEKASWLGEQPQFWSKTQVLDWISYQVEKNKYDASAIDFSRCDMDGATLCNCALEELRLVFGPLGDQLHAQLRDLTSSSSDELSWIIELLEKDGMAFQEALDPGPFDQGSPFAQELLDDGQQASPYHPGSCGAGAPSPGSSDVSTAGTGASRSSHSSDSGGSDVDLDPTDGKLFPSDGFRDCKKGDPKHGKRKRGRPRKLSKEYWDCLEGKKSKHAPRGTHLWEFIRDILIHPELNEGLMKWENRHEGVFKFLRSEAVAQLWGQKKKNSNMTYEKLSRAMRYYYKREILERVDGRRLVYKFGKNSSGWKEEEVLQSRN
# Outline: as §1
# ELK1 = target: T7, ELK1 (Homo sapiens, UniProt P19419 1-428); settings: protein: recombinant; tags: N-terminal GST; dsDNA, one strand shown
# T7 sequence: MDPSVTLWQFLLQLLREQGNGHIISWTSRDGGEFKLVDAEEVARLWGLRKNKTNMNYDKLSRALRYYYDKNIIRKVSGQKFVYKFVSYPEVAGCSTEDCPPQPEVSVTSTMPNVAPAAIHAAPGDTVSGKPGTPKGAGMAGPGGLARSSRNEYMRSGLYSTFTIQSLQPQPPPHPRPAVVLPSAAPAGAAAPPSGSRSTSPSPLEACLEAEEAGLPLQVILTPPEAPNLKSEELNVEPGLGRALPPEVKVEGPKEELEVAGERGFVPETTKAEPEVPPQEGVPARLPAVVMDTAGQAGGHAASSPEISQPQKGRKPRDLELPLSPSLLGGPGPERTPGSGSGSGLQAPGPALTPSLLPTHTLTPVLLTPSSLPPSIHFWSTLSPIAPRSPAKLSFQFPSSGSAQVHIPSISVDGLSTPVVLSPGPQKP
# Outline: as §1
# GABPA = target: T8, GABPA (Homo sapiens, UniProt Q06546 1-454); settings: protein: recombinant; tags: N-terminal GST; dsDNA, one strand shown
# T8 sequence: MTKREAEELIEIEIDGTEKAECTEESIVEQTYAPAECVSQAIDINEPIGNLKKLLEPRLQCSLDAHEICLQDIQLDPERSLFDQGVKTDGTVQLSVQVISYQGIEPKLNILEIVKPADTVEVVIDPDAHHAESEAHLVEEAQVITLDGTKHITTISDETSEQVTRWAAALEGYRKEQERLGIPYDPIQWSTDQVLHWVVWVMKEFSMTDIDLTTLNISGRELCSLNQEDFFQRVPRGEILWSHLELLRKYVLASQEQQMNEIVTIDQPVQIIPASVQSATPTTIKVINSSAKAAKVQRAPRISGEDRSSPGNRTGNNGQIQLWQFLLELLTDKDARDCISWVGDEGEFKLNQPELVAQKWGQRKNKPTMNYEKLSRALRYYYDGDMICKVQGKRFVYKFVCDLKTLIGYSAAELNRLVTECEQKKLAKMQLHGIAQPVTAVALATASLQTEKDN
# Outline: as §1
# EHF = target: T9, EHF (Homo sapiens, UniProt Q9NZC4 1-300); settings: protein: recombinant; tags: N-terminal GST; dsDNA, one strand shown
# T9 sequence: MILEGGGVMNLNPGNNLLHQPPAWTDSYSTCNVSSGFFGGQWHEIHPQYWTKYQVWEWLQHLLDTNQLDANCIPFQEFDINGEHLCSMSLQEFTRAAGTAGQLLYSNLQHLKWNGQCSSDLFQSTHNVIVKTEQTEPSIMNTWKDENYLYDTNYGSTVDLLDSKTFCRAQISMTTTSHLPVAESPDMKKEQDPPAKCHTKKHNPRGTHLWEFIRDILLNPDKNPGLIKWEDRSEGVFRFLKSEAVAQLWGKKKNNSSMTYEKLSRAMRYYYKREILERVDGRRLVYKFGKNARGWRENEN
# Outline: as §1
# ELF4 = ELF4 (Homo sapiens, UniProt Q99607 1-663); settings: protein: recombinant; tags: N-terminal GST; dsDNA, one strand shown
# Outline: as §1
# ETV7 = target: T10, ETV7 (Homo sapiens, UniProt Q9Y603 1-341); settings: protein: recombinant; tags: N-terminal GST; dsDNA, one strand shown
# T10 sequence: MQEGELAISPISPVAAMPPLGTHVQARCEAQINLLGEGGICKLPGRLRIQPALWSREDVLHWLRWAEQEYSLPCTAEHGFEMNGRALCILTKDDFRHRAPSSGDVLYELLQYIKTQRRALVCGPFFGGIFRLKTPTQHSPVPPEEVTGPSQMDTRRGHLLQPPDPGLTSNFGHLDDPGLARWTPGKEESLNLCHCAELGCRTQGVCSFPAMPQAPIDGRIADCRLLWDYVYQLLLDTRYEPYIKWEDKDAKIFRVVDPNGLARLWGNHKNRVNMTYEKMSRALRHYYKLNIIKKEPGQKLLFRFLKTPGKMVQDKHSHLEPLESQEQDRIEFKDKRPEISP
# Outline: as §1
# ETV1 = ETV1 (Homo sapiens, UniProt P50549 1-477); settings: protein: recombinant; tags: N-terminal GST; dsDNA, one strand shown
# Outline: as §1
# ERF = target: T11, ERF (Homo sapiens, UniProt P50548 1-548); settings: protein: recombinant; tags: N-terminal GST; dsDNA, one strand shown
# T11 sequence: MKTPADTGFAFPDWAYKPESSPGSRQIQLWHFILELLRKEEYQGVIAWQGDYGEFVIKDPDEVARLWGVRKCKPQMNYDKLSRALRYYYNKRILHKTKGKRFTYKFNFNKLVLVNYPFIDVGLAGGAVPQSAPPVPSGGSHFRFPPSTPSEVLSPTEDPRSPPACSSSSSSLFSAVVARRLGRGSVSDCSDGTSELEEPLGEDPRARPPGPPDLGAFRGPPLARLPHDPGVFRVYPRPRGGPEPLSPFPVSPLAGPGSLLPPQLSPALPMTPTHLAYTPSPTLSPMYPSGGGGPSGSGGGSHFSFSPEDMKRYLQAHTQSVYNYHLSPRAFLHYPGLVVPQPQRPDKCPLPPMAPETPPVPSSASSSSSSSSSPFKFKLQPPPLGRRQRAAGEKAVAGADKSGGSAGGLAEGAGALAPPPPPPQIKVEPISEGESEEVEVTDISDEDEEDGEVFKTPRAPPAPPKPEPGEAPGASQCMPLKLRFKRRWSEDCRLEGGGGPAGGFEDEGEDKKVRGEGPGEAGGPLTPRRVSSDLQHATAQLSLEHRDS
# Outline: as §1
# Sequence of CRX (O43186 whole entry): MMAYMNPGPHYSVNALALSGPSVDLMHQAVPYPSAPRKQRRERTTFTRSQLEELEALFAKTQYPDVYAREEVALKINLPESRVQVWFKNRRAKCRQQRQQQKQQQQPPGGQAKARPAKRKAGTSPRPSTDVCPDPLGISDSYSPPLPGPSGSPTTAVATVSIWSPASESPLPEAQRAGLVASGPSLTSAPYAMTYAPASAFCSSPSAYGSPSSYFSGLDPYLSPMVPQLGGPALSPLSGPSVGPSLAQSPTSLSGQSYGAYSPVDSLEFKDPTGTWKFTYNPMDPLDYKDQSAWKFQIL
# Sequence of HSF1 (Q00613 whole entry, the tested form may be a part): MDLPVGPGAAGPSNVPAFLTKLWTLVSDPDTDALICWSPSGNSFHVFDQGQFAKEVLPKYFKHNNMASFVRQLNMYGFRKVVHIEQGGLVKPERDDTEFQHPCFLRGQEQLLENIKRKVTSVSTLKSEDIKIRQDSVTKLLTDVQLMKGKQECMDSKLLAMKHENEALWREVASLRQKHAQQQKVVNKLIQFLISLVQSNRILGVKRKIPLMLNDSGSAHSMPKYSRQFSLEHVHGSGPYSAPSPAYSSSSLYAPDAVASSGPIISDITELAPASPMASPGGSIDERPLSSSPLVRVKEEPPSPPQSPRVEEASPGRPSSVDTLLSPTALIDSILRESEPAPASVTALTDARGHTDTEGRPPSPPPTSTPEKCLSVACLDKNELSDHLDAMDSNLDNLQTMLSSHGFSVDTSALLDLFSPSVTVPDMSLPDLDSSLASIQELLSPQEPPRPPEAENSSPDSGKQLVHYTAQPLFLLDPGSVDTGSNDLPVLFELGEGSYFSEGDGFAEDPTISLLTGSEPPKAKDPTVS
# Sequence of ELF4 (Q99607 whole entry): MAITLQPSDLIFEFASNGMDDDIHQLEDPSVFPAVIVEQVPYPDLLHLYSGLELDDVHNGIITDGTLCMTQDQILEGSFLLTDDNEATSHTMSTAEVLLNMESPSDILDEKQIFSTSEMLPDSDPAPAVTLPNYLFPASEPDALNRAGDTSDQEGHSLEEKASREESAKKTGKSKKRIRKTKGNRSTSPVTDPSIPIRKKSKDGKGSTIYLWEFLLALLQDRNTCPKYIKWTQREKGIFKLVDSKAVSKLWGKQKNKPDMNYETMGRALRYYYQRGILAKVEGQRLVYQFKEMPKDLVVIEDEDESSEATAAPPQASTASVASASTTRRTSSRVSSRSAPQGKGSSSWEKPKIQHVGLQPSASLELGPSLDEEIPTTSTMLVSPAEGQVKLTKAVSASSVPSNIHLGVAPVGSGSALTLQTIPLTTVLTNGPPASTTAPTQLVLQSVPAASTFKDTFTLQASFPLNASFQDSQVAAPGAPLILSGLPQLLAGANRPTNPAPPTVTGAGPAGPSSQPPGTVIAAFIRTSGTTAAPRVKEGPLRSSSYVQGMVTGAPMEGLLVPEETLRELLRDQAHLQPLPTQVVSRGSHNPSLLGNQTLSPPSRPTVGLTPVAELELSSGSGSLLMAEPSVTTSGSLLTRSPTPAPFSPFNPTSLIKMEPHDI
# Sequence of ETV1 (P50549 whole entry): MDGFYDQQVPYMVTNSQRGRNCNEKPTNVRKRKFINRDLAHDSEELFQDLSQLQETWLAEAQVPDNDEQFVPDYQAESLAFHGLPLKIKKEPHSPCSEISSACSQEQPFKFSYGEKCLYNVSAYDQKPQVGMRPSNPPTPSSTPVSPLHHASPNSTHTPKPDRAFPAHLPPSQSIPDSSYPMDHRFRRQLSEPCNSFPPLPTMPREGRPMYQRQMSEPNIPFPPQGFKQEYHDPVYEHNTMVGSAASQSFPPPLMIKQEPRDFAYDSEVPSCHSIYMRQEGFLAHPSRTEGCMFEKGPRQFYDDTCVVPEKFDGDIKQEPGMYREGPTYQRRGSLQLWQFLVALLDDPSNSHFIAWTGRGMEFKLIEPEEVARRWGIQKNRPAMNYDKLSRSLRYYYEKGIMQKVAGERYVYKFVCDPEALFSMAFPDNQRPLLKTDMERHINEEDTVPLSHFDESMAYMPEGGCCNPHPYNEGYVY
sequence,measurement,setting,value
TTAGTG,binding signal,HSF1,"1.3 fold enrichment (6-mer frequency, TF over GST control)"
same,binding signal,ELK4,"1.11 fold enrichment (6-mer frequency, TF over GST control)"
same,binding signal,CRX,"1.89 fold enrichment (6-mer frequency, TF over GST control)"
AGATAT,binding signal,ELK3,"1 fold enrichment (6-mer frequency, TF over GST control)"
same,binding signal,HSF1,"1.1 fold enrichment (6-mer frequency, TF over GST control)"
same,binding signal,ELK4,"1.04 fold enrichment (6-mer frequency, TF over GST control)"
same,binding signal,CRX,"1.06 fold enrichment (6-mer frequency, TF over GST control)"
same,binding signal,ELF5,"1.06 fold enrichment (6-mer frequency, TF over GST control)"
AGAACC,binding signal,ERG,"1.01 fold enrichment (6-mer frequency, TF over GST control)"
same,binding signal,HSF1,"1.55 fold enrichment (6-mer frequency, TF over GST control)"
same,binding signal,SPIC,"1.03 fold enrichment (6-mer frequency, TF over GST control)"
same,binding signal,ELF3,"1.06 fold enrichment (6-mer frequency, TF over GST control)"
TCGGCT,binding signal,ELK1,"1.02 fold enrichment (6-mer frequency, TF over GST control)"
same,binding signal,GABPA,"1.03 fold enrichment (6-mer frequency, TF over GST control)"
same,binding signal,ERG,"1.09 fold enrichment (6-mer frequency, TF over GST control)"
same,binding signal,EHF,"1.02 fold enrichment (6-mer frequency, TF over GST control)"
same,binding signal,HSF1,"1.15 fold enrichment (6-mer frequency, TF over GST control)"
same,binding signal,ELF4,"1.1 fold enrichment (6-mer frequency, TF over GST control)"
same,binding signal,CRX,"1.34 fold enrichment (6-mer frequency, TF over GST control)"
same,binding signal,ETV7,"1.05 fold enrichment (6-mer frequency, TF over GST control)"
TAGCGC,binding signal,GABPA,"1.01 fold enrichment (6-mer frequency, TF over GST control)"
same,binding signal,HSF1,"1.02 fold enrichment (6-mer frequency, TF over GST control)"
same,binding signal,ELF4,"1.01 fold enrichment (6-mer frequency, TF over GST control)"
same,binding signal,CRX,"1.03 fold enrichment (6-mer frequency, TF over GST control)"
same,binding signal,ETV1,"1.07 fold enrichment (6-mer frequency, TF over GST control)"
same,binding signal,ERF,"1.03 fold enrichment (6-mer frequency, TF over GST control)"
